Shiga inhibitor: A qHTS for Small Molecule Inhibitors of Shiga Toxin; Vero cells, Shiga toxin protein synthesis inhibition reporter; actives 9.2% (n = 290,000); AID 2315, 2010; inhibition, % at 38.7 µM; in the data active = inhibition mostly above about 28%, no sharp cut-off; inactive = mostly below about 43%
Pf growth 48h: Primary qHTS for delayed death inhibitors of the malarial parasite plastid, 48 hour incubation | P. falciparum luciferase growth in erythrocytes, 48 h | Potency, µM (series often up to 28.7 µM), usual class: inhibitors | actives 5.9% (n = 310,000) | AID 504832, 2011
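Luminescence readout; reporter = integrated firefly luciferase in P. falciparum. RBC culture at 2% hematocrit, 0.1% parasitemia final, 37 C/5% CO2; decreased signal taken as growth inhibition.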
SARS PLP yeast: qHTS of Yeast-based Assay for SARS-CoV PLP; AID 485353, 2010; S. cerevisiae expressing SARS-CoV PLpro, growth rescue; actives 0.19% (n = 330,000); Potency, µM (titrated, usually from 32.9 µM), usual class: activators; calls by dose curve; also: nearly all actives have a fitted effect of over 55% in size
CHX counter: Cycloheximide Counterscreen for Small Molecule Inhibitors of Shiga Toxin; actives 12% (n = 300,000); max response, %; cell reporter, cycloheximide protein synthesis inhibition counterscreen; AID 2314, 2010; in the data active = max response mostly above about 13%, no sharp cut-off; inactive = mostly below about 14%; also: read at 38.3 µM for the half of the compounds with a filed dose
Pf growth 96h: Primary qHTS for delayed death inhibitors of the malarial parasite plastid, 96 hour incubation; Potency, µM (highest dose often 28.7 µM), hits mostly inhibitors; actives 6.9% (n = 320,000); P. falciparum luciferase reporter growth, 96 h
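Parasite growth measured via integrated firefly luciferase reporter in P. falciparum. Infected erythrocytes at 2% hematocrit, 0.05% parasitemia final were treated 96 hours at 37 C under 5% CO2, and luminescence was read.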
NS1 function inh: qHTS Assay for Inhibitors of Influenza NS1 Protein Function; actives 0.4% (n = 270,000); Potency, µM (highest dose often 46.1 µM); AID 2326, 2010; calls by dose curve; also: actives are rising curves; nearly all actives have a fitted effect of over 50% in size
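OD600 was taken as the measure of yeast growth restored by compound in an NS1-expressing S. cerevisiae strain. Cells had been washed out of glucose medium and diluted 1:100 into galactose -URA medium, pH 6.0.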
Each line names hits and unclear results; the compound was inactive in the other large screens. Only some compounds are listed: those with a hit (about 21% of all), similar ones and a draw of the others. Unless noted, calls follow the shape of the dose curve; as a rule, active = well fitted inhibition curve with a large enough effect; inconclusive = small, poorly fitted or top-dose-only effect, or another doubt; inactive = no such curve, though single readings can be large or run the other way.

O=c1[nH]cnc2scc(-c3ccc(-c4ccccc4)cc3)c12	CHX counter 28.7 (no result: Pf growth 48h)
CCOC(=O)c1c(S(=O)(=O)N2CCN(Cc3ccccc3)CC2)c(C)n(C)c1C	Pf growth 96h inconclusive
CN(C)c1cccc(C(=O)NCc2ccc3c(c2)OCO3)c1	Shiga inhibitor 57, Pf growth 48h inconclusive, CHX counter 33, Pf growth 96h inconclusive
Cc1ccc(NC(=O)C(C)c2ccc([N+](=O)[O-])cc2)cc1Cl (stereo not given)	Pf growth 48h inconclusive, Pf growth 96h inconclusive
CC1CCc2c(sc(NC(=O)Cn3nc(C(=O)O)c4ccccc4c3=O)c2C#N)C1 (stereo not given)	none
Nn1cc(-c2ccccc2)nc1SCC(=O)Nc1ccc(S(N)(=O)=O)cc1	none
CCOC(=O)C1CCCN(C(=O)CCC(=O)Nc2ccc3nc(N4CCOCC4)cc(C)c3c2)C1 (stereo not given)	CHX counter 24.5
CC(=O)NNc1ncnc2c1cnn2-c1ccc(C)c(Cl)c1	Shiga inhibitor 68, CHX counter 38, Pf growth 96h 8.3µM (no result: NS1 function inh)
Cc1ccc(Cl)cc1NC(=S)NN	Pf growth 48h inconclusive, Pf growth 96h inconclusive
CC(C)CN1C(=O)c2ccc(NC(=O)Cc3ccccc3)cc2C1=O	none
COC(=O)c1cccc(N(C(=O)c2cnccn2)C(C(=O)NC2CCCCC2)c2cn(C)nc2C)c1 (stereo not given)	none
CCN1C(=O)[C@H]2[C@@H](c3ccc(-c4cccc(Cl)c4)cc3)N[C@@](C)(C(=O)OC)[C@H]2C1=O	Pf growth 48h 13µM, Pf growth 96h inconclusive (no result: Shiga inhibitor, CHX counter, NS1 function inh)
C[C@@H]1CC[C@]2(C(=O)O)CC[C@]3(C)C(=CCC4[C@@]5(C)C[C@@H](O)[C@H](O)[C@@](C)(CO)C5[C@H](O)C[C@]43C)C2[C@H]1C (stereo not given in full)	none (no result: Pf growth 48h, SARS PLP yeast, Pf growth 96h, NS1 function inh)
COc1ccccc1C(=O)Nc1nc(-c2ccc3c(c2)OCCO3)cs1	Shiga inhibitor 56.7, CHX counter 27.9 (no result: NS1 function inh)
O=C(O)c1cccc(Cn2c(Cl)c(/C=N/NC(=O)c3ccccc3)sc2=O)c1	none
Cn1c(=O)[nH]c(NC2CCCCC2)c(N=O)c1=O	none
N#Cc1ccc(C23CC4(C2)[C@H](CN(Cc2ccc(C(F)(F)F)cc2)[C@@H]4c2ccccc2)C3c2ccc(C(F)(F)F)cc2)cc1 (stereo not given in full)	none
CCCn1nc(C(=O)N2CCc3ccccc32)c2ccccc2c1=O	Pf growth 48h inconclusive, Pf growth 96h inconclusive (no result: Shiga inhibitor, CHX counter, NS1 function inh)
CCOc1ccc2[nH]c3c(N4CCc5ccccc5C4)ncnc3c2c1	Pf growth 48h inconclusive, Pf growth 96h 13µM
Oc1ccc(Br)cc1/C=N/n1c(C2CCCCC2)n[nH]c1=S	Pf growth 48h inconclusive
Cc1cc(C)c2c(=O)cc(C(=O)NCc3ccccc3)oc2c1	none
CSc1nnc2c(n1)[nH]c1c(C)cccc12	Pf growth 48h 8.3µM, Pf growth 96h 5.2µM
O=C(Nc1cnc2sccn2c1=O)c1ccccc1Cl	CHX counter 40
COc1ccccc1NC(=O)COC(=O)c1ccccc1C(=O)N1CCN(c2ccccc2)CC1	Pf growth 48h inconclusive
CC(=O)N1CCN(c2ccc(NC(=O)c3cccc([N+](=O)[O-])c3)cc2)CC1	Pf growth 48h inconclusive, Pf growth 96h inconclusive
Cc1ccc(C(=O)Nc2cc(C)c(OCC(=O)N3CCOCC3)c(C)c2)cc1	none (no result: Pf growth 96h)
O=C(NNC1=Nc2cc([N+](=O)[O-])ccc2OC1)c1ccccc1Cl	Pf growth 96h inconclusive
CCN(CC)C(=O)CC(c1ccc(OC)cc1)c1c(OC)cc(OC)c2ccc(=O)oc12 (stereo not given)	Pf growth 48h 10µM, Pf growth 96h inconclusive
Cc1ccc(NC(=O)NC(=O)CSc2nnc(-c3ccc(Cl)cc3Cl)n2N)c(C)c1	Shiga inhibitor 179, CHX counter 64
Cc1ccc(-c2ccc(C3C(C#N)=C(N)Oc4n[nH]c(C)c43)o2)cc1 (stereo not given)	Shiga inhibitor 50.0, Pf growth 48h inconclusive, CHX counter 31.9
C=C[C@H]1CN2CC[C@H]1C[C@H]2[C@H](O)c1ccnc2ccccc12	Pf growth 48h 0.147µM, Pf growth 96h inconclusive (no result: Shiga inhibitor, SARS PLP yeast, CHX counter, NS1 function inh)
NC(=O)CSc1nnc(Cc2cccs2)n1C1CCCCC1	Pf growth 96h inconclusive (no result: Pf growth 48h)
Cc1ccc2nc(NC(=O)C3CC3C)sc2c1 (stereo not given)	Shiga inhibitor 94, CHX counter 37
COc1cccc(NC(=O)C2CCN(S(=O)(=O)c3ccc4c(c3)NC(=O)C(C)S4)CC2)c1 (stereo not given)	Pf growth 48h inconclusive
CCc1nnc(NC(=O)c2cc3c(s2)CCCCC3)s1	none (no result: Shiga inhibitor, Pf growth 48h, SARS PLP yeast, CHX counter, Pf growth 96h)
Cc1cnccc1CN(C)Cc1cn(C)nc1-c1cccc(Cl)c1	Pf growth 48h inconclusive
N#CCN1CCN(CC(=O)c2ccc(Br)cc2)CC1	Pf growth 96h inconclusive
CC(=O)c1ccc(N2CCN(S(=O)(=O)c3ccc4c(c3)CC(=O)N4)CC2)cc1	Pf growth 48h inconclusive
COC(=O)c1ccc(NC(=O)C(=O)c2c[nH]c3ccccc23)cc1	none
CCOc1ccc(C2=C(C=Nc3c(C)n(C)n(-c4ccccc4)c3=O)C(c3ccc(F)cc3)c3ccccc3O2)cc1 (stereo not given)	Pf growth 96h 0.29µM (no result: Pf growth 48h)
COc1cccc(NC(=O)C2CCN(S(=O)(=O)c3ccc4[nH]c(=O)ccc4c3)CC2)c1	Pf growth 48h inconclusive, Pf growth 96h 9.3µM
COc1ccc(OC)c(C(=O)NC(CC(N)=O)c2ccc(NCCN3CCCCC3)c([N+](=O)[O-])c2)c1 (stereo not given)	none
CC(C)Oc1cccc(C(=O)C2CCCN(C(=O)c3ccoc3)C2)c1 (stereo not given)	Shiga inhibitor 26, CHX counter 16
COC(=O)[C@@]12CCCN1[C@H](c1ccc(-c3ccc(C(C)=O)cc3)c(OC)c1)[C@H]1C(=O)N(C)C(=O)[C@H]12	Pf growth 48h 13.1µM, Pf growth 96h inconclusive (no result: Shiga inhibitor, CHX counter, NS1 function inh)
CCC1CCc2c(sc3nc(SCC(=O)NCc4ccco4)n(-c4ccccc4)c(=O)c23)C1 (stereo not given)	Pf growth 48h 12µM
Clc1ccc2c(NCc3ccccn3)ccnc2c1	Pf growth 48h 0.66µM, Pf growth 96h 0.47µM
Cc1[nH]c2ccccc2c1N=Nc1cc(C(=O)O)cc(C(=O)O)c1	none
Cc1nn(-c2ccccc2)c2c1C(c1ccncc1)C(C#N)=C(N)O2 (stereo not given)	none (no result: Pf growth 96h)
C[C@H](CO)N1C[C@H](C)[C@@H](CN(C)C(=O)NC2CCCCC2)Oc2ccc(NC(=O)CCC(F)(F)F)cc2C1=O	none (no result: Shiga inhibitor, Pf growth 48h, CHX counter, Pf growth 96h, NS1 function inh)
CCOc1cc(/C=C/c2cccc[n+]2C)ccc1OCC(=O)Nc1ccc(C)cc1	Pf growth 48h 0.93µM, Pf growth 96h 5.2µM
COc1cccc(-c2cccc(NC(=O)C3CCN(C4CCOCC4)CC3)c2)c1	none
Cc1nn(Cc2ccccc2Cl)c(C)c1NC(=O)c1noc2c1CCCCC2	CHX counter 20.5
CC[N+]1=CN(c2ccccc2)C(C)=CC1(C)C	Pf growth 48h inconclusive, Pf growth 96h 4.1µM
Cc1c(CCC(=O)NC2CC2)c(=O)oc2c(C)c(O)ccc12	none
CC(C)COc1nc2ccccc2nc1C(C#N)C(=O)NC1CCCCC1 (stereo not given)	Pf growth 96h inconclusive (no result: Pf growth 48h)
COc1ccc(OCC(=O)O/N=C(\N)c2ccc(OC)c(OC)c2)cc1	Pf growth 96h inconclusive
Cn1nccc1C(=O)N1CCCC(C(=O)c2ccc(C(F)(F)F)cc2)C1 (stereo not given)	Pf growth 96h 15µM
COCCN1C(=S)N[C@@H](c2ccccc2)C(C(=O)OC)=C1C	Pf growth 48h inconclusive
Cc1ccc(NC(=O)/C(C#N)=C/c2ccccc2C(F)(F)F)cc1	CHX counter 26.6
